Bioassay records: PubChem BioAssay, National Center for Advancing Translational Sciences (NCATS)
HT1080NT lethal: qHTS for induction of synthetic lethality in tumor cells producing 2HG: qHTS for the HT-1080-NT fibrosarcoma cell line; HT-1080-NT fibrosarcoma viability, CellTiter-Glo ATP luminescence, 48 h; Potency, µM (top dose mostly 46.1 µM), inactives show top-dose activity, negative = less viability, hits mostly cytotoxic; 360,000 compounds, 1.6% hits;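 also: NT is the 2HG producing partner of a matched IDH1 knockdown line; 0% = DMSO-treated cells and -100% = media-only wells without cells; nearly all actives have a fitted effect of over 55% in size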
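HT-1080-NT; 750 cells/well; 5% FBS RPMI; 48 h compound, 37 degrees C; CellTiter-Glo luminescence; curve fitting and curve-class assignment.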
HT1080 IDH1KD tx: qHTS for induction of synthetic lethality in tumor cells producing 2HG: qHTS for the HT-1080-IDH1KD cell line; 360,000 compounds, 2% hits; Potency, µM (highest dose often 46.1 µM), inactives show at the highest dose activity, negative = toxicity, usual class: cytotoxic; HT-1080 IDH1 knockdown viability, ATP luminescence, 48 h;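 also: 0% = DMSO wells and -100% = cell-free medium wells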
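Assay cells: HT-1080 with IDH1 knockdown, 750 per well, RPMI/5% FBS. Exposure: 48 h at 37 °C following 2 h pre-incubation. Read: CellTiter-Glo luminescence; fitted concentration-response, curve class assigned.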
TGFb SMAD3 inh: qHTS for Inhibitors of TGF-b. HepG2 CAGA-GFP TGF-b/SMAD3 reporter, GFP fluorescence, 18 h; TGF-beta stimulated, 500 pg/mL final. Potency, µM (doses to about 46.1 µM), inactives show top-dose activity, negative = inhibition, most hits filed as inhibitors. 410,000 compounds, 1.2% hits; also: % is scaled to controls: 0 for no effect and ±100 for the full control effect; nearly all actives have a fitted effect of over 65% in size
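Smad-responsive CAGA-GFP expression was quantified in HEPG2 cells exposed to compounds and 500 pg/mL final TGF-beta for 18 h at 37 degrees C; unstimulated wells defined full inhibition.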
HepG2 tox-1: qHTS for Inhibitors of TGF-b: Cytotox Counterscreen; HepG2 CAGA-GFP viability, ATP luminescence, 18 h; Potency, µM (titrated, usually from 46.1 µM), inactives show at the top dose activity change, negative = cytotoxicity, actives largely listed as cytotoxic; 410,000 compounds, 0.76% hits
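CellTiter-Glo luminescence gave cytotoxicity after 18 hours at 37 degrees C. The cells were HepG2 CAGA-GFP in 1% FBS DMEM, stimulated with 500 pg/mL TGF-beta after compound addition. %Activity was normalised to no-cell wells (complete cell-killing) and DMSO (no toxicity), and curves were fitted and classified.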
ATXN2 expr inh: Primary qHTS for Inhibitors of ATXN expression. HEK-293 ATXN2-luciferase reporter, luminescence, 24 h. Potency, µM (series often up to 57 µM), without a hit: at the top dose activity change, negative = inhibition, hits mostly inhibitors. 360,000 compounds, 0.72% hits. AID 1745845, 2022; also: % is scaled to controls: 0 for no effect and ±100 for the full control effect; nearly all actives have a fitted effect of over 55% in size
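qHTS (up to 57 uM final) was run with 24 h compound exposure of reporter cells at 37 °C. Each well was multiplexed: SteadyGlo luminescence measured ATXN2-luciferase expression after a fluorogenic Gly-Phe-AFC viability readout (25 uM final).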
ATXN viability: Viability Counterscreen for Primary qHTS for Inhibitors of ATXN expression; S2 cells (HEK-293 line with an ATXN2-luciferase reporter) viability, CellTiter-Fluor protease fluorescence, 24 h; Potency, µM (highest dose often 56.7 µM), usual class: cytotoxic; 400,000 compounds, 0.49% hits; also: nearly all actives have a fitted effect of over 40% in size
TGFb CAGA inh: qHTS for Inhibitors of TGF-b: Confirmation of Cherry Picks; shares compounds with TGFb SMAD3 inh; HepG2 CAGA-GFP TGF-b reporter, GFP fluorescence, 18 h; cells stimulated with TGF-beta, 500 pg/mL; Potency, µM (highest dose often 46.1 µM), inactives show at the top dose activity, negative = inhibition, most hits filed as inhibitors; 1,600 compounds, 63% hits; AID 720534, 2013; also: % is scaled to controls: 0 for no effect and ±100 for the full control effect; nearly all actives have a fitted effect of over 65% in size
HepG2 tox-2: qHTS for Inhibitors of TGF-b: Cytotox Counterscreen for Cherry Picks; 1,600 compounds, 27% hits; Potency, µM (series often up to 46.1 µM), for the others: at the top dose activity, negative = cytotoxicity, most hits filed as inhibitors; HepG2 CAGA-GFP viability, ATP luminescence, 18 h; cells stimulated with TGF-beta, 500 pg/mL; shares compounds with TGFb SMAD3 inh; AID 720535, 2013; also: % is scaled to controls: 0 for no effect and ±100 for the full control effect; nearly all actives have a fitted effect of over 70% in size
TGFb CCL64 inh: qHTS for Inhibitors of TGF-b: CCL64 Cells Orthogonal Assay for Cherry Picks | 1,600 compounds, 41% hits | CCL64 CAGA-GFP reporter, TGF-b stimulated, GFP fluorescence, 18 h | shares compounds with TGFb SMAD3 inh | Potency, µM (series often up to 46.1 µM), for the others: top-dose activity, negative = inhibition, actives largely listed as inhibitors; also: nearly all actives have a fitted effect of over 65% in size
COP TGFb inh: qHTS for Inhibitors of TGF-b: Hit Validation in HepG2 Cells using COP promoter; shares compounds with TGFb SMAD3 inh; HepG2 COP-GFP TGF-b reporter, GFP fluorescence, 18 h; cells stimulated by added recombinant TGF-beta; Potency, µM (titrated, usually from 46.1 µM), inactives show top-dose activity, negative = inhibition, actives largely listed as inhibitors; 1,600 compounds, 3% hits; AID 720537, 2013; also: nearly all actives have a fitted effect of over 70% in size
* marks the source's active call; other numbers are inactive results; i = inactive; ? = inconclusive; · = no result shown; [ ] = remark or other dose. Hits are enriched below; roughly 3.8% of the tested compounds scored in any of these assays. Calls follow the shape of the dose curve; as a rule, active = well fitted curve in the direction sought with a large enough effect; inconclusive = small, poorly fitted or top-dose-only effect, or another doubt; inactive = no such curve, though single readings can be large; an effect the other way counts as inactive or inconclusive. Potency is read from the fitted curve at half-maximal effect.

SMILES	HT1080NT lethal	HT1080 IDH1KD tx	TGFb SMAD3 inh	HepG2 tox-1	ATXN2 expr inh	ATXN viability	TGFb CAGA inh	HepG2 tox-2	TGFb CCL64 inh	COP TGFb inh
COc1ccc(/C(C)=N/Nc2nc3ccccc3nc2C)cc1	?	?	7.9µM*	-41%	-21%	i	?	-1%	-13%	12%
O=C1Nc2ccccc2N=C(c2ccc3c(c2)OCO3)C1N(C(=O)c1ccnc2ccccc12)c1ccccc1 (stereo not given)	?	?	16µM*	-13%	-36%	?	23µM*	-24%	?	49%
OCCCn1c(CCCNc2nc(-c3cccc(Br)c3)cs2)nc2cc(Cl)c(N3CCCCC3)cc21	18µM*	?	10µM*	-8%	0%	?	13µM*	-23%	?	37%
Cc1nnc(Sc2cc(NCCCO)c([N+](=O)[O-])c3nonc23)s1	16µM*	16µM*	5µM*	1%	?	·	4.6µM*	23µM*	3.3µM*	?
COc1ccccc1Cn1c(=S)[nH]c2cc(C(=O)NCCN3CCOCC3)ccc2c1=O	1%	8%	-22%	-1%	0%	i	·	·	·	·
CN(C)CCCN(C(=O)CCc1ccccc1)c1nc2ccc(F)cc2s1	-5%	-4%	0%	-40%	0%	i	·	·	·	·
Cc1ccc(-c2csc(NC(=O)CCNC(=O)c3ccc(Cl)cc3)n2)cc1	-7%	-1%	?	-64%	?	?	-17%	2%	?	5%
O=C(NCc1cccnc1)c1cnn(-c2nccc(-c3cccs3)n2)c1C1CC1	·	·	·	·	·	i	·	·	·	·
COc1cc(CN(C(=O)c2oc3ccccc3c2C)C2CCS(=O)(=O)C2)cc(OC)c1OC (stereo not given)	·	·	-4%	-30%	7%	i	·	·	·	·
COc1ccc(C2/C=C\CN(C(=O)C3CC3)[C@H](Cc3ccccc3)C(=O)N2Cc2ccc(F)cc2)cc1 (stereo not given in full)	?	?	10µM*	-5%	0%	?	?	-25%	?	35%
O=C(NCCc1cccnc1)c1cc(COc2ccc(F)cc2Cl)on1	?	15µM*	13µM*	-19%	1%	i	?	-23%	?	3%
CC(C)(C)c1ccc(/C=C2\SC(=O)N(CCNC(=O)c3cccc(S(=O)(=O)N4CCOCC4)c3)C2=O)cc1	-3%	-24%	13µM*	-19%	-11%	?	7.3µM*	?	?	18%
O=S(=O)(c1ccc(NC(=S)Nc2ccccc2)cc1)N1CCOCC1	16%	18%	-10%	6%	2%	i	·	·	·	·
c1ccc2c(CCC3CCNCC3)c[nH]c2c1	·	·	·	·	·	i	·	·	·	·
Fc1cccc(Cc2c(-c3ccco3)nc3c4ccccc4ccn23)c1	?	?	10µM*	11µM*	138%	i	18µM*	?	16µM*	3%
COc1ccc(C(=O)Oc2cc3c4c(c2)C(C)=CC(C)(C)N4C(=O)C3=O)cc1OC	0%	-4%	2%	-8%	7%	i	·	·	·	·
CCOC(=O)c1c(S(=O)(=O)NCC(=O)Nc2cccc(SC)c2)c(C)n(C)c1C	·	·	-23%	-10%	-4%	i	·	·	·	·
Cc1cnc(CNC(=O)c2c3n(c(C)cc2=O)-c2ccccc2SC(c2ccsc2)C3)cn1 (stereo not given)	·	·	·	·	·	i	·	·	·	·
CCn1c(=O)c(C(=O)NCCc2ccccc2)c(O)c2ccccc21	-15%	-26%	-13%	-3%	-7%	i	·	·	·	·
COc1cc(CNCCO)cc(Cl)c1OCc1ccccc1Cl	?	?	11µM*	-22%	-7%	i	-94%	16µM*	29µM*	47%
CCc1cc(SC#N)cc(C)c1N	6%	-17%	?	-1%	·	i	·	·	·	·
C/C(=C1/C=Nc2ccccc21)c1ccc(N(C)C)cc1	·	·	?	-42%	·	·	·	·	·	·
Cc1ccccc1NC(=O)c1ccc(Nc2c([N+](=O)[O-])cc([N+](=O)[O-])c3ccccc23)cc1	-17%	-8%	?	-20%	-28%	i	?	-19%	2%	-1%
CN1CCN(c2ncc(-c3cc(Cl)cc(Cl)c3Cl)c(N)n2)CC1	·	·	·	·	5%	·	·	·	·	·
CC(=O)c1ccc(C2CC34CNS(=O)(=O)C3CC2O4)cc1 (stereo not given)	·	·	-16%	-29%	·	·	·	·	·	·
Cc1cc2ccccc2c[n+]1CC(=O)c1ccc(F)cc1	·	·	-18%	-1%	·	·	·	·	·	·
CCOC(=O)c1c(C)[nH]c(C(=O)OCC(=O)NCCc2ccc(OCC)c(OCC)c2)c1C	-12%	?	?	-3%	-23%	i	?	?	-7%	25%
O=C(Nc1ccncc1)c1cnn2c1NC(=C1CC1)C=C2C(F)F	·	·	1%	2%	·	·	·	·	·	·
